# ATXN2 expr inh = reduces ATXN2 reporter expression in HEK-293 cells | HEK-293 ATXN2-luciferase reporter, luminescence, 24 h | AID 1745845 | 360,000 compounds, 0.72% hits | Potency, µM (top dose mostly 57 µM), inactives show at the top dose activity change, negative = inhibition, hits mostly inhibitors; also: potency is read from the fitted curve at half-maximal effect; % is scaled to controls: 0 for no effect and ±100 for the full control effect; nearly all actives have a fitted effect of over 55% in size
#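 qHTS (up to 57 uM final) was run with 24 h compound exposure of reporter cells at 37 °C. Each well was multiplexed: SteadyGlo luminescence measured ATXN2-luciferase expression after a fluorogenic Gly-Phe-AFC viability readout (25 uM final).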
# S2 tox = reduces viability in counter-screen for ATXN expression inhibitors; S2 cells (HEK-293 line with an ATXN2-luciferase reporter) viability, CellTiter-Fluor protease fluorescence, 24 h; Potency, µM (top dose mostly 56.7 µM), usual class: cytotoxic; 400,000 compounds, 0.49% hits; AID 651635; also: potency is read from the fitted curve at half-maximal effect; nearly all actives have a fitted effect of over 40% in size
# TGFb inhibitor = TGF-b pathway inhibition; HepG2 CAGA-GFP TGF-b/SMAD3 reporter, GFP fluorescence, 18 h; TGF-beta stimulated, 500 pg/mL final; Potency, µM (titrated, usually from 46.1 µM), for the others: at the highest dose activity, negative = inhibition, hits mostly inhibitors; 410,000 compounds, 1.2% hits; also: potency is read from the fitted curve at half-maximal effect; % is scaled to controls: 0 for no effect and ±100 for the full control effect; nearly all actives have a fitted effect of over 65% in size
#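 Per well, imaged GFP fluorescence of HEPG2 CAGA-GFP cells gives the signal; cells get compound, then TGF-beta (500 pg/mL final), 18 h at 37 degrees C; %Activity versus -TGF-beta and +DMSO controls.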
# CtBP-E1A blk = CtBP/E1A binding inhibition | activity change, % (no concentration beside the values) | 340,000 compounds, 0.49% hits | AlphaScreen GST-E1A/His-CtBP binding, 1536-well; stronger effect = lower value; in the data active = activity change below about -65%; inconclusive = mostly about -30% to -63%; also: % is scaled to controls: 0 for no effect and ±100 for the full control effect
#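 Homogeneous bead-based format: GST-tagged E1A captured on glutathione donor beads, His-tagged CtBP on nickel acceptor beads; compounds precede bead addition by 2 h at 37 °C.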
# HepG2 tox-1 = counter-screen for TGF-b inhibitors: cytotoxicity in HepG2 cells. HepG2 CAGA-GFP viability, ATP luminescence, 18 h. Potency, µM (series often up to 46.1 µM), for inactives: top-dose activity change, negative = cytotoxicity, most hits filed as cytotoxic. 410,000 compounds, 0.76% hits; also: potency is read from the fitted curve at half-maximal effect
#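 HepG2 CAGA-GFP cells (1000/well, DMEM with 1% FBS) received compound, then TGF-beta at 500 pg/mL final, and were incubated 18 hours at 37 degrees C. Viability was read by CellTiter-Glo luminescence. Media-only wells were set as complete cell-killing and DMSO as no toxicity.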
# Six1-Eya2 inh = Six1/Eya2 interaction inhibition; Q15475+O00167; 360,000 compounds, 0.56% hits; activity change, % (concentration not given with the values); AID 651725; AlphaScreen GST-Six1/His-Eya2 binding, biochemical; stronger effect = lower value; in the data active = activity change below about -65%; inconclusive = mostly about -30% to -63%; also: % is scaled to controls: 0 for no effect and ±100 for the full control effect
# Target sequence (O00167 whole entry, looked up): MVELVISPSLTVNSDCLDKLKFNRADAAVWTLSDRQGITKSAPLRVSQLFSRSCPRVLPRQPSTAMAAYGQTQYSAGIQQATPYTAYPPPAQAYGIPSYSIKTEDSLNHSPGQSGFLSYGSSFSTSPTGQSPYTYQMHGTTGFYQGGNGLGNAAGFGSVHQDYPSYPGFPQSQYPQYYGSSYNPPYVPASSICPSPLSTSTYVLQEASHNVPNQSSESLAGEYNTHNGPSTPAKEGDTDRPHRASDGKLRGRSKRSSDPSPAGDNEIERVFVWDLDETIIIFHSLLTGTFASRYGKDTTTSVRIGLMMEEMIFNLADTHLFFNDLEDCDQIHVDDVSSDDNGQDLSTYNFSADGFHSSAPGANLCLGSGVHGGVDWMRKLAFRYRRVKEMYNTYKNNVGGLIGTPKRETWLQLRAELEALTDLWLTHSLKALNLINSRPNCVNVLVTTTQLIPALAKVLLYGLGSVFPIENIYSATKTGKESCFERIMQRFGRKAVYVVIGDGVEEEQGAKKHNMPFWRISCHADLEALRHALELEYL
# Target sequence (Q15475 whole entry, looked up): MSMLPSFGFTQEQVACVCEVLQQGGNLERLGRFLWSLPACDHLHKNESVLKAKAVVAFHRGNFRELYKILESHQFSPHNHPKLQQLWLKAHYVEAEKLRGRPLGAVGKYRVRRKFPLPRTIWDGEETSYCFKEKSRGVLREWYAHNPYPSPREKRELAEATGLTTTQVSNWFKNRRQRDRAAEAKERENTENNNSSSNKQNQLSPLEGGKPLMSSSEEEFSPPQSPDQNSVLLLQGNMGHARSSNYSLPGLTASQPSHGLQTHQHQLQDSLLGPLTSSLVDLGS
#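 AlphaScreen luminescence read after one hour at 37 °C in darkness. Pin-transferred compounds met GST-Six1 and His-Eya2 protein (5X stock 250 nM/500 nM) plus glutathione donor and Ni-chelate acceptor beads (5X, 50 ug/mL).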
# TGFb confirm = confirmation of TGF-b signaling inhibitors in HepG2 reporter cells; shares compounds with TGFb inhibitor; HepG2 CAGA-GFP TGF-b reporter, GFP fluorescence, 18 h; cells stimulated with TGF-beta, 500 pg/mL; Potency, µM (doses to about 46.1 µM), without a hit: at the top dose activity, negative = inhibition, usual class: inhibitors; 1,600 compounds, 63% hits; also: potency is read from the fitted curve at half-maximal effect; % is scaled to controls: 0 for no effect and ±100 for the full control effect; nearly all actives have a fitted effect of over 65% in size
# HepG2 tox-2 = HepG2 cytotoxicity, TGF-b inhibitor counterscreen | shares compounds with TGFb inhibitor | HepG2 CAGA-GFP viability, ATP luminescence, 18 h; cells stimulated with TGF-beta, 500 pg/mL | Potency, µM (titrated, usually from 46.1 µM), inactives show at the highest dose activity, negative = cytotoxicity, most hits filed as inhibitors | 1,600 compounds, 27% hits | AID 720535; also: potency is read from the fitted curve at half-maximal effect; % is scaled to controls: 0 for no effect and ±100 for the full control effect; nearly all actives have a fitted effect of over 70% in size
# CCL64 TGFb inh = orthogonal confirmation of TGF-b inhibitors in CCL64 cells | shares compounds with TGFb inhibitor | CCL64 CAGA-GFP reporter, TGF-b stimulated, GFP fluorescence, 18 h | Potency, µM (highest dose often 46.1 µM), for inactives: at the top dose activity, negative = inhibition, actives largely listed as inhibitors | 1,600 compounds, 41% hits; also: potency is read from the fitted curve at half-maximal effect; nearly all actives have a fitted effect of over 65% in size
# TGFb COP inh = blocks TGF-b signaling in HepG2 COP reporter | shares compounds with TGFb inhibitor | HepG2 COP-GFP TGF-b reporter, GFP fluorescence, 18 h; cells stimulated by added recombinant TGF-beta | Potency, µM (top dose mostly 46.1 µM), for inactives: top-dose activity, negative = inhibition, actives largely listed as inhibitors | 1,600 compounds, 3% hits | AID 720537; also: potency is read from the fitted curve at half-maximal effect; nearly all actives have a fitted effect of over 70% in size
# Numbers without * were called inactive; i = inactive; ? = inconclusive; . = not tested or not shown. Rows were chosen to be rich in hits. Some 2.8% of all compounds tested hit in one or more screens of this group. Unless noted, calls follow the shape of the dose curve; as a rule, active = well fitted curve in the direction sought with a large enough effect; inconclusive = small, poorly fitted or top-dose-only effect, or another doubt; inactive = no such curve, though single readings can be large; an effect the other way counts as inactive or inconclusive.
SMILES,ATXN2 expr inh,S2 tox,TGFb inhibitor,CtBP-E1A blk,HepG2 tox-1,Six1-Eya2 inh,TGFb confirm,HepG2 tox-2,CCL64 TGFb inh,TGFb COP inh
CCC(CC)CN1CCC(CN2C(=O)C(=O)NC[C@@H]2CC(C)C)CC1,2%,i,2%,-5,-5%,12,.,.,.,.
COc1cccc(-c2cnc3c(NC=O)cc(-c4ccccc4Oc4ccccc4)cn23)c1,-23%,i,10µM*,-12,-17%,-11,12µM*,-20%,?,28%
CCc1cccc2c1NC(=O)C21N2CCCC2C(C(=O)c2ccc3ccccc3c2)C12C(=O)Nc1ccccc12 (stereo not drawn),7%,?,?,-4,-25%,-14,.,.,.,.
Cc1cc(C)c(OCC(=O)Nc2nc(-c3ccccn3)cs2)c(C)c1,?,?,10µM*,0,-35%,-5,?,-29%,?,31%
Cc1cccc(C)c1-n1nnnc1C(c1cccs1)N1CCN(C/C=C/c2ccccc2)CC1 (stereo not drawn),-13%,i,?,-9,-29%,-20,?,-17%,21µM*,7%
CC(NC(=O)C1CCCN1S(=O)(=O)c1ccccc1)c1ccccc1 (stereo not drawn),-13%,i,?,11,-28%,-2,?,7%,9%,1%
CCOCCOC(=O)/C=C/c1ccc(OC)cc1,28%,i,.,.,.,.,.,.,.,.
COc1ccc2[nH]c3c(C)c4ccncc4c(C)c3c2c1,2µM*,?,3.5µM*,?,11µM*,?,2.3µM*,4.1µM*,2.6µM*,?
CCOC(=O)[C@]12CCCC=C1N(Cc1ccc(Cl)cc1Cl)C(=O)[C@H](CC(=O)N1CCOCC1)C2,-11%,i,.,-4,.,-23,.,.,.,.
CCCCc1nn2c(=O)cc(COC(=O)c3ccccc3NC(=O)c3cccc(C)c3)nc2s1,5%,i,-8%,.,3%,.,.,.,.,.
O=S(=O)(NCCOc1ccccc1Cl)c1ccc2oc3ccccc3c2c1,2%,i,16µM*,6,-29%,5,18µM*,?,?,88%
Cc1ccc(S(=O)(=O)Nc2cccc3cccnc23)cc1,5.6µM*,?,4µM*,?,-35%,-71*,16µM*,-21%,8.2µM*,24%
COc1ccccc1-n1cnc2cc(NCc3ccco3)ccc21,17%,?,8.9µM*,-7,-2%,-12,13µM*,-4%,21µM*,-19%
COc1ccc(-c2coc3c(C(=O)NCC(C)C)cccc23)c(C)c1,-35%,i,?,9,-28%,1,13µM*,?,?,45%
O=c1[nH]c(=O)n(CCOc2ccc(Cl)cc2)cc1Br,-5%,i,5%,-1,1%,-9,.,.,.,.
NC1=NC[C@@H](Cc2ccc(O)cc2)N1CCC12CC3CC(CC(C3)C1)C2,?,?,10µM*,-2,-64%,-18,-17%,-17%,9%,0%
FC(F)(F)c1cc(CCN2C(=S)NC[C@@H]2Cc2ccccc2)cc(C(F)(F)F)c1,?,.,?,7,-72%,1,.,.,.,.
COc1ccc(NC(=O)C2CCN(S(=O)(=O)c3ccc4c(c3)NC(=O)C(C)S4)CC2)cc1 (stereo not drawn),-32%,i,?,4,-11%,-1,.,.,.,.
O=C(c1ccc(C(=O)N2CCC(N3CCCC3)CC2)c(Nc2ccccc2)c1)N1CCC(N2CCCC2)CC1,-7%,.,.,.,.,.,.,.,.,.
CCC1Oc2ccc(C)cc2N(CC(=O)N(Cc2ccc(C)o2)C2CCCC2)C1=O (stereo not drawn),-4%,i,18µM*,0,3%,-12,12µM*,-26%,?,-2%
O=[N+]([O-])c1ccc(Sc2ccccn2)nc1,38%,i,-19%,5,-12%,3,.,.,.,.
CCCCC(CC)CCC(CC(C)C)OS(=O)(=O)O (stereo not drawn),.,i,.,.,.,.,.,.,.,.
CCCCc1ccc(NC(=S)Nc2ccc(Nc3ccc(OC)cc3)cc2)cc1,-6%,i,8.9µM*,?,-9%,?,23µM*,?,?,46%
CN(C)c1nc(N/N=C/c2ccccc2O)nc(Nc2ccc(F)cc2)n1,?,i,13µM*,-10,-24%,-9,15µM*,?,?,-2%
c1ccc(C2[C@H]3CN(Cc4cccnc4)[C@H](c4ccccc4)C34CC2(c2cccnc2)C4)cc1 (stereo partly drawn),-14%,?,14µM*,?,-58%,-16,.,.,.,.
O=C(Cn1c(-c2cccs2)cc2ccccc21)N1CCN(c2ccc(Cl)cc2)CC1,-10%,i,0%,.,-3%,.,.,.,.,.
